Compounds with a hit are over-represented: about 2.3% of the library has one in this group of screens.
KKLEB tox: CF airway cell cytotoxicity counter-screen | KKLEB CF airway cells viability, ATPlite luminescence, overnight; hits give low values; cells stimulated with P. aeruginosa culture filtrate | activity change (cytotoxicity), % at 5 µM | 360,000 tested, 0.36% active;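 active means corrected activity change at or below -50% at 5 µM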
hiPSC survival: hiPSC single-cell survival enhancement | 360,000 tested, 0.044% active | ATPlite luminescence; 100% = ROCK inhibitor wells, 0% = DMSO | survival enhancement, % at 20 µM; in the data active means survival enhancement above about 18%;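 further: cells exposed to compounds for 16 hours before the ATP read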
CF NFkB block: blocks PAF-induced NF-kB reporter in cystic fibrosis cells. KKLEB NF-kB-GFP reporter, GFP fluorescence overnight. inhibition, % at 5 µM. 360,000 tested, 0.86% active. AID 588850;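 active means at least 50% inhibition at 5 µM, scaled per plate between neutral and stimulator controls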;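 further: PAF is a Pseudomonas aeruginosa culture filtrate used as stimulus; plate controls were PAF-stimulated DMSO wells for no effect and unstimulated DMSO wells for full effect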
HIF-2a inh: HIF-2a inhibition | 786-0 RCC cells HIF-2a reporter, luciferase luminescence, overnight | AID 624352 | inhibition, % at 18.8 µM | 360,000 tested, 0.72% active;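 active means inhibition of the luminescence signal of 40% or more relative to plate controls, in a single-dose primary screen at 18.75 µM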
LGR2 antag: inhibitors of bursicon-induced Drosophila LGR2 receptor cAMP signaling; HEK293 LGR2, CRE-luciferase, bursicon-stimulated, 4 h; inhibition, % at 9.99 µM; 380,000 tested, 0.35% active;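 active means drop in luminescence signal, shown as inhibition above about 50% in the replicate tests, limit read from the data, passing the limit was not always enough; inconclusive means probably only some replicates passing the limit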;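 further: agonist challenge used bursicon conditioned medium at about half maximal strength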
TWEAK Fn14 block: TWEAK-Fn14 signaling inhibition | TWEAK-stimulated Fn14 reporter cells, luciferase luminescence, 8 h | inhibition, % at 10 µM | 360,000 tested, 2% active | AID 1159606; in the data active means inhibition above about 50%
CF NFkB inh conf: CF NF-kB inhibition confirmation, single concentration | 1,300 tested, 64% active | KKLEB CF airway cells, PAF-induced NF-kB-GFP fluorescence, overnight | AID 602472 | shares compounds with CF NFkB block | inhibition, % at 5 µM; in the data active means inhibition above about 40%;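 further: stimulus PAF is a Pseudomonas aeruginosa filtrate and not platelet activating factor; plate controls were DMSO wells with stimulus for no effect and unstimulated DMSO wells for full effect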
Mdm2-MdmX confirm: confirmation of inhibitors of human Mdm2/MdmX interaction, set 2 | SaOS-2 split-luciferase Mdm2/MdmX complementation, luminescence | inhibition, % at 8 µM | shares compounds with HIF-2a inh | AID 504601 | 740 tested, 99% active;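 active means mean inhibition of the luminescence signal across two replicates at or above 26 percent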
HIF-2a inh conf: HIF-2a inhibition, single concentration confirmation; shares compounds with HIF-2a inh; 786-0 RCC cells, HIF-2a luciferase reporter luminescence, overnight; inhibition, % at 18.8 µM; 1,800 tested, 56% active; AID 651580;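 active means mean inhibition across four replicates of at least 40 percent at the single tested concentration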
HIF-1a counter: inhibits HIF-1a reporter, a counter-screen for HIF-2a inhibitors. shares compounds with HIF-2a inh. MiaPaCa-2 HIF-1a luciferase reporter, desferoxamine, overnight. inhibition, % at 18.8 µM. 1,800 tested, 72% active. AID 651589;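 active means mean inhibition of the reporter signal across four replicates at the single tested dose of 50% or more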
* = called active by the depositor; ? = inconclusive; nt = not tested or not shown.

SMILES | KKLEB tox | hiPSC survival | CF NFkB block | HIF-2a inh | LGR2 antag | TWEAK Fn14 block | CF NFkB inh conf | HIF-2a inh conf | HIF-1a counter | others
Cc1ccc(-c2ccc3c(c2)O[C@@H](CN(C)S(C)(=O)=O)[C@@H](C)CN([C@@H](C)CO)S3(=O)=O)cc1 | nt | nt | nt | nt | 16 | nt | nt | nt | nt
Cc1ccc(S(=O)(=O)Nc2cccc3cccnc23)c([N+](=O)[O-])c1 | 0 | 0 | 68* | 57* | 0 | 99* | 108* | 75* | -216 | Mdm2-MdmX confirm=101*
CCC(=O)Nc1ccccc1Sc1ncnc2scc(-c3ccccc3)c12 | -8 | 0 | -4 | 25 | -8 | -21 | nt | nt | nt
CCOC(=O)Cc1csc(NC(=S)NC(=O)c2ccc(F)cc2)n1 | -8 | -2 | -12 | 86* | 1 | 0 | nt | 89* | 59*
O=C(NCCC1=CCCCC1)c1coc(=O)c(Br)c1 | 11 | -2 | 85* | 65* | nt | 92* | 93* | -10 | 64*
Cc1ccc(-c2ccc([C@H]3[C@H]4C=CC[C@@H](C)[C@@H]4C(=O)N3Cc3ccccc3)c(F)c2)cc1 | -4 | 2 | -4 | 26 | 14 | -3 | nt | nt | nt
C[C@H](CO)N1C[C@H](C)[C@H](CN(C)S(C)(=O)=O)Oc2cc(C#CC3CC3)ccc2S1(=O)=O | nt | nt | nt | nt | 6 | nt | nt | nt | nt
CC1CCC/C=C/C(=O)c2c(O)cc(O)cc2CC(=O)O1 (stereo not drawn) | -5 | -6 | 82* | 91* | 69* | 94* | 36 | 80* | 102* | Mdm2-MdmX confirm=103*
C[C@@H]1CN([C@H](C)CO)C(=O)c2cc(C3=CCCCC3)cnc2O[C@H]1CN(C)C(=O)c1ccccn1 | nt | nt | nt | nt | 21 | nt | nt | nt | nt
CCc1cc(SC#N)cc(C)c1NC(=O)CCl | -48 | -2 | 66* | 46* | nt | 26 | 54* | 47* | 62*
Cc1ccc(S(=O)(=O)N(C)C[C@H]2Oc3c(NC(=O)Nc4ccc(F)cc4)cccc3C(=O)N([C@@H](C)CO)C[C@H]2C)cc1 | nt | nt | nt | nt | -24 | nt | nt | nt | nt
Cc1nn(C)c(C)c1CN(C)C(=O)c1cnn2c1NC(c1ccccc1)CC2C(F)(F)F (stereo not drawn) | -4 | 2 | 13 | 43* | 5 | 9 | nt | 28 | 9
C[C@H]1CN([C@@H](C)CO)C(=O)c2cccc(NS(=O)(=O)c3cn(C)cn3)c2O[C@@H]1CN(C)Cc1ccc(C(=O)Nc2ccccc2N)cc1 | nt | nt | nt | nt | -11 | nt | nt | nt | nt
CN(C)CCNC(=O)c1coc(=O)c(Br)c1 | -3 | -4 | -5 | 19 | 7 | -8 | nt | nt | nt
Cc1ccc(Cl)cc1N1CCN(C(=O)CN(C2CCCCC2)S(C)(=O)=O)CC1 | -3 | -1 | 3 | 15 | nt | 27 | nt | nt | nt
COc1cc(NC(=O)OCc2ccccc2)c2ncccc2c1 | -12 | -1 | -2 | -14 | -7 | 6 | nt | nt | nt
CCc1ccc(Nc2n[n+](-c3ccccc3)c(-c3c(Cl)cccc3Cl)s2)cc1 | -42 | -3 | 52* | -57 | 44 | 52* | 88* | nt | nt | Mdm2-MdmX confirm=101*
N#C/C(=C\c1cccc(NC(=O)c2ccccc2Cl)c1)C(=O)NCCc1ccccc1 | -31 | 2 | 82* | 80* | 34 | 38 | 9 | 45* | 93*
O=S(=O)(Nc1cccc2cccnc12)c1ccccc1 | -4 | 0 | 78* | 58* | 3 | 101* | 109* | 62* | -90 | Mdm2-MdmX confirm=102*
C=CCN1c2ccccc2[C@]23C[C@@H](C(=O)OC)N(C(=O)c4ccc(Br)cc4)C2=NC(C(=O)OC)=C(C(=O)OC)[C@H]13 | -30 | -3 | 71* | -12 | 7 | 61* | 58* | nt | nt | Mdm2-MdmX confirm=96*
CCCCCCCCCCCCCCC(O)C[N+](C)(CCO)CCO (stereo not drawn) | -34 | 0 | 55* | 73* | 4 | -50 | 56* | 39 | 84*
O=C(Nc1ccc2c(c1)OCO2)c1cc(-c2cccc(O)c2)on1 | 8 | 0 | -43 | -337 | -65 | 10 | nt | nt | nt
CN(CC(=O)Nc1ccc(Br)cc1)Cc1ccccc1 | 7 | 0 | -22 | -114 | -48 | -31 | nt | nt | nt
COc1ccc(OCC(O)Cn2c(=N)n(Cc3ccccc3)c3ccccc32)cc1 (stereo not drawn) | -19 | -1 | 5 | 3 | nt | 23 | nt | nt | nt
O=C(O)COc1ccc2oc3ccccc3c2c1 | 5 | -2 | -3 | 53* | -11 | 36 | nt | 68* | 30
SMILES | KKLEB tox | hiPSC survival | CF NFkB block | HIF-2a inh | LGR2 antag | TWEAK Fn14 block | CF NFkB inh conf | HIF-2a inh conf | HIF-1a counter | others
C=C1C(=O)[C@]23C[C@H]1CC[C@H]2[C@]1(C)[C@@H](OC(C)=O)CC[C@@](C)(C(=O)OC)[C@H]1C[C@@H]3OC(C)=O | -97* | -4 | 95* | 97* | 29 | 85* | nt | 98* | 107*
CCOC(=O)C1=C(C)NC2=C(C(=O)CC(c3cccs3)C2)C1c1cccs1 (stereo not drawn) | -6 | 1 | 16 | 46* | nt | 23 | nt | 52* | 63*
BrC(=C\c1ccccc1)/C=N/n1cnnc1 | -10 | -3 | 58* | 61* | 86* | 72* | -77 | 23 | 97*
COc1ccc(-c2cc(-c3ccc(F)cc3)nc(N3CCN(C)CC3)n2)cc1 | -35 | 0 | -19 | 52* | nt | -1 | nt | 1 | 70*
Nc1nc(O)c(N=Nc2ccc(S(N)(=O)=O)cc2)c(=O)[nH]1 | nt | nt | nt | nt | 4 | nt | nt | nt | nt
CCCCC(=O)Nc1cc2nn(-c3ccc(OC)cc3)nc2cc1C | -5 | 0 | 7 | -97 | 10 | -43 | nt | nt | nt
COc1ccc(-n2nc3c(N4CCC(C(=O)NCc5ccccc5C)CC4)nnc(C)c3c2C)cc1 | -29 | -1 | 36 | 91* | nt | -1 | nt | 65* | 96* | Mdm2-MdmX confirm=103*
CCOC(=O)COc1ccc2ccccc2c1/C=C/[N+](=O)[O-] | -23 | -1 | 62* | 90* | 105* | 32 | 107* | 86* | 104*
C[C@H]1CN([C@@H](C)CO)S(=O)(=O)c2ccc(C#CC(C)(C)O)cc2O[C@H]1CN(C)C | nt | nt | nt | nt | -8 | nt | nt | nt | nt
Cc1nn(Cc2ccccc2Cl)c2sc(C(=O)Nc3nccs3)cc12 | 1 | -1 | 1 | 13 | -21 | 19 | nt | nt | nt
Cn1nnnc1Sc1ncnc2scc(-c3cccc(S(C)(=O)=O)c3)c12 | -14 | -3 | 52* | 63* | 85* | 61* | 17 | 32 | 66*

Screening data from PubChem.
